Data on ten compounds can be found in PubChem BioAssay (NCI).

Some test systems named below: NCI-H23 lung; NCI-H226 lung; NCI-H322M lung; NCI-H460 lung; HOP-92 NSCLC; NCI-H522 lung; A549/ATCC NSCLC; 786-0 renal; COLO 205 colon; HOP-62 NSCLC.
Common to all, as to assay: NCI-60 one-dose screen, 48 h (100 = growth as untreated, 0 = no growth, -100 = all killed)
Details in all cases: 10 µM unless noted

Compounds without any hit were thinned out: in the full panel of roughly 83,000, 20% have a hit.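 Interpretation: 100, growth as untreated; towards 0, rising growth inhibition; 0, no net growth; 0 to -100, cell death. Compounds scoring below 10 were considered active.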 Unmarked numbers belong to inactive results. Active and inactive are the calls of the source.

Consider `Cc1ncc(C(=O)Nc2ccc(CN3CCN(C)CC3)c(C(F)(F)F)c2)cc1C#Cc1cnc(N)c2ncccc12`, for which the growth in the test on NCI-H23 lung was 38.4%; with NCI-H226 lung, 42.6%; with NCI-H322M lung it was 30.3%; in the test on NCI-H460 lung it was 27.1%; with HOP-92 NSCLC it was 14.7%; in the test with NCI-H522 lung it was 26.2%. The growth in the test on A549/ATCC NSCLC was 21.2%; in the test on 786-0 renal it was -71.4% (active); in the test on COLO 205 colon it was 1.6% (active).

Regarding `Cc1c2ccncc2c(C)c2c1c1cc(CO)ccc1n2C`, the growth in the test with NCI-H23 lung is 6.65% (active); in the test with NCI-H226 lung it was -49.2% (active); in the test on NCI-H322M lung it was 3.23% (active); in the test on NCI-H460 lung it was -35.4% (active); in the test on HOP-92 NSCLC, -5.78% (active); in the test on NCI-H522 lung, 21.1%. For the same compound, the growth in the test on A549/ATCC NSCLC is 2.79% (active); in the test with 786-0 renal, 1.95% (active); in the test on COLO 205 colon it was -39% (active).

Regarding `O=C(Nc1ccccc1O)c1ccc(CNC(=O)c2ccsc2Nc2ccnc(C(F)(F)F)c2)cc1`, the growth is 13.5% in the test with NCI-H23 lung; 38.3% in the test with NCI-H226 lung; 46.1% in the test with NCI-H322M lung; 26% with NCI-H460 lung; -2.27% (active) in the test on HOP-92 NSCLC; 42.8% in the test with 786-0 renal. Besides, the growth with COLO 205 colon is 47.3%.

As to `CC1(C)N=C(N)N=C(N)N1c1cccc(CCc2ccccc2)c1`, the growth with NCI-H23 lung is 21.7%; in the test with NCI-H226 lung it was 48.1%; in the test with NCI-H322M lung, 45.8%; with NCI-H460 lung, 16.1%; in the test with HOP-92 NSCLC it was 63.2%; in the test on NCI-H522 lung, 21.4%. Further, the growth with 786-0 renal was 30.8%; with COLO 205 colon, 29.5%.

As for `Cc1nc2cc(O)c(O)cc2cc1Oc1ccc(NC(=O)Nc2ccc(Cl)c(Cl)c2)cc1`, the growth with NCI-H23 lung was 62.8%; in the test with NCI-H226 lung, 38.3%; with NCI-H322M lung, 94%; with NCI-H460 lung, 62.1%; in the test with HOP-92 NSCLC, 37.5%; in the test with NCI-H522 lung, 1.87% (active). Moreover, the results for the growth with A549/ATCC NSCLC, in the test on 786-0 renal and in the test with COLO 205 colon were 50.5%, 103% and 34.7%, respectively.

On to `O=c1c2c3c(sc2n2c(-c4cc(-c5ccccc5)no4)nnc2n1Cc1ccccc1)CCCC3`, for which the growth is 86.4% in the test on NCI-H23 lung; 97.6% in the test on NCI-H226 lung; 97.1% with NCI-H322M lung; 86% in the test on NCI-H460 lung; 76.5% with HOP-92 NSCLC; 55.2% in the test on NCI-H522 lung. Besides, the growth with 786-0 renal is 87.6%; in the test with COLO 205 colon, 96.4%.

As for `CC1C(/C=N/NC(N)=S)C(C#N)(C#N)C1(C#N)C#N` (stereo unspecified), the growth in the test on NCI-H23 lung is 101%; in the test with NCI-H226 lung it was 101%; in the test with NCI-H322M lung, 102%; in the test with NCI-H460 lung, 99.8%; in the test with HOP-92 NSCLC it was 92.9%; in the test with NCI-H522 lung it was 99.4%. Also, the growth with A549/ATCC NSCLC was 100%; in the test on 786-0 renal it was 104%; in the test with COLO 205 colon, 115%.

As for `CC1(C)N=C(N)N=C(N)N1c1ccc(CCCCc2ccccc2)c(Cl)c1`, the growth in the test with NCI-H23 lung was 6.38% (active); in the test with NCI-H226 lung, 34.7%; in the test on HOP-62 NSCLC it was 21.7%; with NCI-H460 lung it was 4.96% (active); in the test on HOP-92 NSCLC, 19.3%; in the test on NCI-H522 lung, -6.62% (active). Besides, the figures for the growth in the test with A549/ATCC NSCLC, in the test on 786-0 renal and in the test with COLO 205 colon were 15.9%, 16.3% and -75.8% (active), respectively.

As for `CCc1n(Cc2ccc3ccccc3n2)cc[n+]1Cc1ccc2ccccc2n1`, the growth is 16% in the test with NCI-H23 lung; 48.4% in the test with NCI-H226 lung; 40.9% with HOP-62 NSCLC; 34.8% in the test with NCI-H460 lung; -11.9% (active) in the test on HOP-92 NSCLC; -3.51% (active) in the test on NCI-H522 lung. In addition, the growth is 57.4% in the test with A549/ATCC NSCLC, 77.6% in the test with 786-0 renal and -38.9% (active) in the test with COLO 205 colon.

Take `CCS/C(Nc1ccccc1)=C(\C#N)C(=O)Nc1ccc(OC)cc1`: the growth was 48.3% with NCI-H23 lung; 57.9% in the test on NCI-H226 lung; 34.2% in the test with HOP-62 NSCLC; 10.1% in the test on NCI-H460 lung; 44.5% in the test on HOP-92 NSCLC; 0.635% (active) in the test with NCI-H522 lung. Also, the growth with A549/ATCC NSCLC is 34.6%; in the test with 786-0 renal, 39.5%; with COLO 205 colon, 17.5%.
